Screens from PubChem.
AHR act – activates the human aryl hydrocarbon receptor; AHR-responsive luciferase reporter cells, luminescence; actives 2.5% (n = 320,000); activation, % at 5 µM; in the data active means activation above about 47%
ADAM10 inh – inhibitors of human ADAM10. O14672. AID 720582. recombinant ADAM10, EDANS/DABCYL FRET peptide cleavage, 3 h. inhibition, % at 7 µM. actives 0.62% (n = 370,000);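 active means inhibition above a per-campaign cutoff equal to the mean of compounds falling between control-based bounds plus 3 SD, cut at about 20% in these data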
ADAM17 inh – inhibits human ADAM17. P78536. AID 720648. recombinant ADAM17, EDANS/DABCYL FRET peptide cleavage. actives 0.83% (n = 370,000). inhibition, % at 6.95 µM;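 active means inhibition above the mean of compounds lying between control limits plus 3 SD, set per campaign, cut at about 8.5% in these data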
rCAG binder – r(CAG) repeat RNA binding; TO-PRO-1 dye displacement fluorescence; actives 1.3% (n = 370,000); inhibition, % at 3 µM;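 active means inhibition above the plate cutoff, the mean of all test compounds on that plate plus 3 SD, cut at about 35% in these data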;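 further: higher means more dye released from RNA so lower well fluorescence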
NR3A LBD binder – NR3A (human) ligand-binding domain modulation | NR3A LBD differential scanning fluorimetry, Tm shift; 0% = protein alone, 100% = glycine-bound protein | Tm shift relative to glycine control, % at 25 µM | actives 2.5% (n = 340,000);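 active means melting temperature shift of at least 10% of the positive control shift, at one fixed dose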
proKLK7 act – activators of human kallikrein-7 zymogen | P49862 | purified proKLK7, EDANS-DABCYL substrate fluorescence; 100% is mature enzyme control, 0% vehicle | activation, % at 7 µM | actives 0.9% (n = 370,000) | AID 652039;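 active means activation above the mean of all tested compounds plus 3 SD, computed per campaign excluding outliers beyond control limits, cut at about 13% in these data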
Target sequence (P49862 whole entry, looked up): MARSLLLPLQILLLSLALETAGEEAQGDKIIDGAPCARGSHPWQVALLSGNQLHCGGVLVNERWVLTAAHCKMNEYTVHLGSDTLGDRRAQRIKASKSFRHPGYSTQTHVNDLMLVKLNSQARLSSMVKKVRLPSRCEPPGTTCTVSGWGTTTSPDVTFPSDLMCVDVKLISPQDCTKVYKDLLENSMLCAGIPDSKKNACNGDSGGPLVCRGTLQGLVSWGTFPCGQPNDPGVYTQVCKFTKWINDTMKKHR
rCAG bind conf – r(CAG) RNA repeat binding, confirmation; shares compounds with rCAG binder; AID 652065; TO-PRO-1 dye displacement fluorescence; actives 70% (n = 4,300); inhibition, % at 3 µM;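 active means inhibition above a per-plate cutoff, the mean inhibition of sample wells plus 3 SD, cut at about 35% in these data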;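 further: loss of TO-PRO-1 fluorescence as compound displaces dye from 1x1 AA loop RNA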
DNA CAG counter – counter-screen for rCAG RNA binders: DNA CAG dye complex inhibitors; shares compounds with rCAG binder; d(CAG) DNA oligo TO-PRO-1 dye displacement, fluorescence; inhibition, % at 3 µM; actives 94% (n = 4,300); AID 652068;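 active means inhibition above its plate's cutoff, the mean test-well inhibition plus 3 SD, cut at about 4.8% in these data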;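 further: hits displace the dye from DNA and so lower well fluorescence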
DNA CAG DR – DNA CAG dye complex inhibition, dose response counter-screen; shares compounds with rCAG binder; DNA CAG/GTC duplex TO-PRO-1 dye displacement fluorescence; IC50, µM; actives 20% (n = 250); in the data active means IC50 below about 10 µM
Hits are given with their value; 0 = inactive; - = no result shown. This is a sample that favours compounds with a hit; in the whole collection about 7% have one here.

SMILES	AHR act	ADAM10 inh	ADAM17 inh	rCAG binder	NR3A LBD binder	proKLK7 act	rCAG bind conf	DNA CAG counter	others
COc1ccc(C=NNC(=O)c2ccccc2NS(=O)(=O)c2cccs2)cc1O	0	0	0	36	0	0	37	10
Cc1cccn2c(=O)c3cc(C(=O)NC4CCCC4)sc3nc12	0	0	0	0	0	0	-	-
Cc1ccccc1NC(=O)CSc1nc(N)c(C#N)c(-c2cccs2)c1C#N	0	0	0	0	0	0	-	-
Cc1ccc(-c2nc3cc(N)ccc3o2)cc1Br	0	0	0	0	0	0	-	-
CCOc1ccc(NS(=O)(=O)c2ccc(Cl)c(N=Nc3c(O)[nH]c(=S)[nH]c3=O)c2)cc1Br	-	0	0	92.5	-	0	92.5	66.5
CCOC(=O)c1c(C)[nH]c(C)c1S(=O)(=O)NCCCN1CCOCC1	0	0	0	0	0	0	-	-
CCOC(=O)[C@@]12CN(C(=O)OC(C)(C)C)CC=C1N(Cc1ccc(OC)cc1)C(=O)[C@H]2CC(=O)N1CCSCC1	-	0	0	0	-	0	-	-
CC(C)Oc1ccc(F)cc1-c1cc(C(=O)NCc2ccc(F)cc2)[nH]n1	-	0	0	0	-	0	-	-
COc1ccc(C(=O)N/C(=C\c2ccccc2)C(=O)Nc2ccc(C(=O)O)cc2)cc1	-	0	0	0	0	0	-	-
COc1ccc(CCNC(=O)c2cc3c(=O)n4ccccc4nc3n(CC3CCCO3)c2=N)cc1 (stereo not given)	-	0	0	0	0	0	-	-
Cn1c2ccccc2c2cc(/C=N/NC(=O)c3cc(O)ccc3O)ccc21	0	0	0	66	26	0	62	31
O=C(NN=Cc1ccc(O)cc1O)c1ccccc1NS(=O)(=O)c1cccs1	0	0	0	43	0	0	41	14
CCN(CC)CCNC(C(=O)Nc1cc(C(F)(F)F)ccc1Cl)c1ccccc1 (stereo not given)	0	0	0	0	0	0	-	-
CN(C)C(=O)NC(NC(=S)Nc1ccccc1)C(Cl)(Cl)Cl (stereo not given)	0	0	0	0	0	0	-	-
Cc1nc(NS(=O)(=O)c2ccccc2)sc1NC(=O)Nc1ccc(Cl)cc1	0	0	0	48.5	0	0	38.1	15.1
COc1ccc(Br)cc1/C=C/C(=O)c1ccc(NC(C)=O)cc1	0	0	0	0	0	0	-	-
CC(=O)c1ccc(NS(=O)(=O)c2cccc(C(=O)Nc3ccccc3C(=O)O)c2)cc1	0	0	0	49	0	0	0	6.4
CCC(C)Oc1ccc(/C=C/c2[nH]c(=O)[nH]c(=O)c2[N+](=O)[O-])cc1OC (stereo not given)	0	0	0	35.5	0	0	0	4.9
Cc1ccc2[nH]c(=O)c(CN(CCc3ccccc3)C(c3nnnn3Cc3ccco3)C(C)C)cc2c1 (stereo not given)	0	0	0	37	0	0	0	8.1
O=C(CN1C(=O)c2cccc3cccc1c23)NCc1cccnc1	0	-	-	-	0	-	-	-
O=C(Nc1ccc2c(c1)Cc1ccccc1-2)NC1CCCCN(Cc2cccc(Cl)c2)C1=O (stereo not given)	-	0	0	0	-	0	-	-
Cc1cccc(N(CC(=O)N/N=C/c2ccc(C(=O)O)cc2)S(=O)(=O)c2ccccc2)c1C	0	0	0	49	0	0	0	11
Cc1ccc(N2CC(C(=O)Nc3ccc(S(=O)(=O)Nc4nccs4)cc3)CC2=O)cc1C (stereo not given)	0	0	0	47.6	0	0	64.4	18.9
Cc1ccc(C(=O)Nc2ccc3ccccc3n2)cc1	0	0	0	0	0	0	-	-
COc1ccc(Cn2cc(COC(=O)Nc3ccc(F)cc3)nn2)cc1	-	0	0	0	-	0	-	-
SMILES	AHR act	ADAM10 inh	ADAM17 inh	rCAG binder	NR3A LBD binder	proKLK7 act	rCAG bind conf	DNA CAG counter	others
CCN(c1ccc(NC(=O)COC(=O)C(C)N=C2NS(=O)(=O)c3ccccc32)cc1)C(C)C (stereo not given)	-	0	0	0	0	0	-	-
CC(C)C(Sc1nc(-c2ccccc2)cc(-c2ccccc2)c1C#N)C(=O)O (stereo not given)	0	0	0	83	0	0	86	51
O=C(Nc1ccccc1Cl)O[C@@H]1CC[C@@]23CCCN2C(=O)CCC[C@H]3C1	-	0	0	-	-	-	-	-
CCCCCOc1ccc(C2C(C(=O)c3ccc(C)o3)=C(O)C(=O)N2c2cc(C)on2)cc1 (stereo not given)	0	0	0	36.2	0	0	49.5	15.2
Cc1ccc(OCc2nnc(SCC(=O)c3ccc4ccccc4c3)n2-c2ccc(Cl)cc2)cc1	-	0	0	0	-	0	-	-
Cc1ccsc1/C=N/NC(=O)c1cccc(S(=O)(=O)Nc2ccccc2Cl)c1	0	0	0	47	0	0	40	14
CC(C)C[C@@H]1Cc2[nH]c(=S)[nH]c(=O)c2[C@H](CCc2ccccc2)O1	-	0	0	0	-	0	-	-
Cc1ccc(S(=O)(=O)NC(=O)Cn2nnc(-c3ccccc3)c2COc2ccc3ccccc3c2)cc1	-	0	0	80	-	0	86	50
O=C1c2ccccc2NC(c2ccc3c(c2)OCCO3)N1c1ccc2c(c1)OCCO2 (stereo not given)	0	0	0	0	0	0	-	-
COc1ccc(NS(=O)(=O)c2cccc(C(=O)Nc3ccccc3C(=O)O)c2)cc1	0	0	0	66	0	0	52	20
O=C(O)c1cccc(-n2cccc2/C=C2/NC(=O)N(c3cccc(Cl)c3)C2=O)c1	0	0	0	36.1	0	0	35.0	10.0
COc1cc(C=Nn2c(-c3cc(-c4ccccc4)n[nH]3)n[nH]c2=S)ccc1OC(C)=O	-	0	0	58.4	-	0	44.0	12.8
COc1ccc(-c2cc(C)nc(SCc3cccc(C(=O)O)c3)n2)cc1	0	0	0	46.8	0	0	49.1	9.7	DNA CAG DR=0
COC(=O)N/N=C/c1cc(Cl)c(OCc2ccc(F)cc2)c(OC)c1	0	0	0	0	0	0	-	-
Cc1oc2c(c(C)cc3oc(=O)c(CC(=O)N[C@@H](CC(C)C)C(=O)O)c(C)c32)c1C	-	0	0	43	0	0	0	6.3
COCCn1c(SCc2cc(C(C)=O)ccc2OC)nc2cc(Cl)ccc2c1=O	0	0	0	41.6	0	0	0	0
COCc1c(C(=O)N/N=C\c2cccs2)nnn1-c1nonc1N	0	0	0	0	0	0	-	-
